The sample as a whole holds a higher share of hits than the screen did.
KDM5B inh: blocks human KDM5B histone demethylase activity | Q9UGL1 | KDM5B demethylase, FDH-coupled NADH fluorescence (FDH is formaldehyde dehydrogenase) | Potency, µM (titrated, usually from 57.7 µM), usual class: inhibitors | 220,000 tested, 2.6% active; active = well fitted inhibition curve with a large enough effect; note: nearly all actives have a fitted effect of over 70% in size
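Here, H3K4me3 peptide (12.5 µM in substrate mix) is demethylated by KDM5BΔAP, 200 nM final, after 10 min compound exposure. Formaldehyde product is coupled through FDH (0.25 U/mL in mix) to NADH fluorescence; 30-min ΔRFU feeds dose-response curves.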
A number is an active result; . = inactive.

SMILES	KDM5B inh
O=C(NCCc1cnc[nH]1)c1ccc2nc(-c3ccc(F)cc3)cn2c1	32µM
Cn1nccc1C(=O)N1CCOc2ccc(CN3CCc4ccccc4C3)cc2C1	.
CC(C(=O)Nc1ccc(Br)cc1)n1cnc2c1c(=O)n(C)c(=O)n2C (stereo not given)	.
N#Cc1ccc(NC2CC(c3cc(N4CCC(O)C4)ncn3)C2)nc1 (stereo not given)	32µM
Cn1cnnc1CC1CCN(C(=O)CN2CC(c3ccccc3)CC2=O)CC1 (stereo not given)	.
Cc1cc(CN2CCOc3c(O)cc(-c4ccccc4C)cc3C2)on1	.
COC(=O)c1sc(NC(=O)[C@@H](NC(=O)c2ccc(F)cc2)C(C)C)nc1C	.
CCC1=C(C(=O)OC)C(c2ccccc2Cl)N2C(CC(=O)NCC3CCCO3)=CSC2=N1 (stereo not given)	.
COc1ccccc1OC1CCN(Cc2cc3n(n2)CCNC3)CC1	.
Cc1cc(F)ccc1-c1[nH]nc2ncc(-c3cn[nH]c3)nc12	28µM
Cc1ccc(C)c(-c2ccc(C(=O)NCCCn3ccnc3C(C)C)cn2)c1	.
COc1ccccc1-c1nc(C2CC(=O)N(C3CCCCC3)C2)no1 (stereo not given)	20µM
O=C(CCc1ccccc1)N1CCc2c([nH]c3ccccc23)C1c1ccc(Cl)cc1 (stereo not given)	.
CCOc1ccc(NC(=O)c2cc(S(=O)(=O)N3CCN(c4ccccc4F)CC3)ccc2F)cc1	.
CCOCC(=O)N1CCC(Oc2ncccc2C(=O)N2CCCCC2)C1 (stereo not given)	.
COc1ccc(S(N)(=O)=O)cc1-c1nnc2c3ccccc3c(C)nn12	.
COc1ccc2cc(C3CN(Cc4nc(C(N)=O)no4)CCO3)ccc2c1 (stereo not given)	18µM
O=C(NCCCc1ccccc1)c1cccc2cccnc12	.
CCNCc1ccc(-c2ccc(Br)cc2C)o1	.
Cc1nn(-c2ccccc2[N+](=O)[O-])c(C)c1[C@@H]1C=C[C@@H](NC(=O)CC(C)(C)CC(=O)O)C1	.
O=C(NCc1ccnc2[nH]ccc12)c1cccnc1	.
O=C(OCC(=O)N1CCCCC1)c1cc(=O)c2cc(Cl)ccc2o1	.
COc1ccc(S(=O)(=O)Oc2ccc3cc(-c4ccccc4)c(=O)oc3c2)cc1	.
CC1(C)C[C@H](NC2CCC2)[C@@]2(CCC(=O)NCc3cccnc3)CC[C@](C)(O)C[C@@H]12	.
CC(C)(C)c1ccccc1NC(=O)c1cnc2ccccc2n1	.
SMILES	KDM5B inh
CCn1nc(C(=O)Nc2ccc(C)cc2)c2ccccc2c1=O	.
Cc1cc(C)cc(C(=O)N(CC#N)C2CC2)c1	.
Cc1ccc(S(=O)(=O)Cn2nnnc2C(C(C)C)N2CCC(C(N)=O)CC2)cc1 (stereo not given)	.
CCC1(C)NC(=O)N(NC(=O)CSc2cc(C)c3ccccc3n2)C1=O (stereo not given)	.
NC(=O)Cn1c(=O)n(CCCCCC(=O)NCc2ccc(F)cc2)c(=O)c2sccc21	.
Cc1nc(C)c(C(=O)O)cc1C(=O)O	.
COc1ccc(C(=O)NC(=S)N2CCN(c3ccccc3OC)CC2)cc1	.
COCCNC(=O)[C@@H](C)C1CCc2c(C)cc(OC)c(C)c2[C@@H]1O (stereo not given in full)	.
O=C(Nc1ccn([C@H]2CC[C@@H](CO)O2)c(=O)n1)c1ccccc1	.
COCCn1ccc2c(C3=CCOCC3)nc(-c3cccc(NC(C)=O)c3)cc21	35µM
COc1cccc(CN2CC[C@H]3C(=O)NCCCCCCN(Cc4ccncc4)[C@@H]3C2)n1	20µM
Cc1ccc(-c2noc([C@@H]3Cc4nc[nH]c4CN3Cc3ccc(F)cc3)n2)cc1	.
CCOC(=O)c1c(S(=O)(=O)NCC(=O)Nc2cccc(CC)c2)c(C)n(C)c1C	.
CCSc1nc2n(n1)C(c1ccc(OC)cc1)C1=C(CC(C)(C)CC1=O)N2 (stereo not given)	.
O=C(OCc1c(Cl)cccc1Cl)c1ccccc1Oc1ccccc1	.
O=C(NCc1ccnc2[nH]ccc12)c1ccncc1	.
COCCC(=O)N1CCCn2cc(-c3cccc(C#N)c3)nc21	22µM
FC(F)(F)c1cccc2c(N3CCC4(CCCN4Cc4ncc[nH]4)CC3)ccnc12	28µM
COc1ccc2cc(C3CN(C(=O)CNC(=O)C(C)C)CCO3)ccc2c1 (stereo not given)	.
CC(=O)N1CCC(Cc2nc(-c3ccccc3)n[nH]2)CC1	20µM
O=C(CSc1nnc(-c2ccc(F)cc2)o1)NC1CCCC1	.
O=C(CN1C(=O)NC(c2ccccc2Cl)C2=C1COC2=O)Nc1cc(F)ccc1Cl (stereo not given)	.
CCC1CN(C(=O)c2ccc3nc[nH]c3c2)CCC(=O)N1Cc1ccccc1 (stereo not given)	.
CCOc1nccnc1NC1CCN(C(=O)Cc2cccs2)CC1	32µM
COc1cc(Cl)c(C)cc1NC(=O)CSc1nnc(C)n1-c1ccccc1	.

Screening results: PubChem BioAssay, National Center for Advancing Translational Sciences (NCATS)
